Measured values published in ChEMBL document CHEMBL4513216, “Probing the Open Global Health Chemical Diversity Library for Multistage-Active Starting Points for Next-Generation Antimalarials” (ACS Infect Dis, 2020).
The whole screen tested about 69,000 compounds, of which about 8,600 (12%) showed an effect of 50% or more. This is one part of a sample in which strong results are shown more often than they occur.

test system: Plasmodium berghei; experiment: Screen against P. berghei liver stage (PbLuc), transformed with Luciferase, at 10uM; format: functional, HepG2; conditions: tested at 10 uM

Row | SMILES | INHIBITION
1 | CSCC(=O)N1CCCC(c2cc(C)[nH]n2)C1 (centres undefined) | 28%
2 | NC(=O)C1CCN(C(=O)NCCOc2ccc3c(c2)OCO3)C1 (centres undefined) | -69.3%
3 | N#CCCN(CC(F)(F)F)C(=O)c1cc(-n2cccn2)ccn1 | -13.7%
4 | CN1CCC(Oc2ccc(-n3ccnc3-c3ccncc3)cc2)CC1 | 49.4%
5 | Cc1ccc(-c2cn[nH]c2C2CCCN(c3cnccn3)C2)cc1 (centres undefined) | 53.7%
6 | N#CCc1ccc(NC(=O)Cn2cc(I)cn2)cc1 | 36.6%
7 | Cc1ccccc1OCC1CCCN(c2cc(N)nc(N)n2)C1 (centres undefined) | 73.8%
8 | COc1ccc(Br)cc1SCCCS(C)(=O)=O | 12.8%
9 | CC(C)c1nccn1C1CCCN(C(=O)CCNS(C)(=O)=O)C1 (centres undefined) | 36.1%
10 | CC(=O)N(Cc1ncc(C(C)C)o1)C1CCN(Cc2ccno2)C1 (centres undefined) | 0.1995%
11 | CSc1nnc(CC2CCN(C(=O)CCc3cccnc3)CC2)n1C | 51.7%
12 | O=C(NCCn1cccc1)C(c1ccccc1)N1CCCC1 (centres undefined) | 15.4%
13 | C1CCN(CCOC2CCNCC2)CC1 | 3.63%
14 | Cn1cc(CN2CCCC3(CCN(Cc4cccnc4)C3=O)C2)cn1 (centres undefined) | 43.2%
15 | COCC1CC2(CCN(Cc3ccoc3)CC2)CN1C(C)C (centres undefined) | -1.26%
16 | Cc1ccc(CN2C[C@H]3C[C@H](C(=O)NCC4CC4)N(C)[C@H]3C2)o1 | 18.6%
17 | Cc1cc(C)c(N(CC(O)CNCc2ccccc2)S(C)(=O)=O)c(C)c1 (centres undefined) | 35.1%
18 | Cn1cccc1C(=O)N1CC[C@H]2[C@H]1CCN2CC1CC1 | 55.6%
19 | CC(C)CN1CCC2(CCN(Cc3nccs3)CC2)C1=O | 29%
20 | O=c1[nH]ncc(NCCOc2cccc(Br)c2)c1Cl | 15.6%
21 | Cc1ccc(N2CC[C@H](OCC3CC3)[C@@H]2Cc2ccncc2)nn1 | 27.5%
22 | Cc1nnc(-c2cccc(C#N)c2)n1C1CCN(C2CC2)C1=O (centres undefined) | -25.7%
23 | CCCS(=O)(=O)N1CCCC(CCC(=O)N(C)CCc2ccccn2)C1 (centres undefined) | 27.6%
24 | Nc1nc2c(c(NC(=O)Nc3ccc(Cl)c(Cl)c3)n1)CCCC2 | -10.3%
25 | COc1ccnc(N2CCCN(c3nc(C4CC4)ns3)CC2)n1 | 77.6%
26 | O=C(NC1CC1)C1CCN(c2nc3nc[nH]c(=O)c3s2)CC1 | 50.2%
27 | CC(C)Cc1noc(CN2CCN(S(C)(=O)=O)CC2)n1 | 32.78%

Row | SMILES | INHIBITION
28 | CS(=O)(=O)N1Cc2nc(C(=O)NCc3ccccc3)oc2C1 | 24.6%
29 | Cc1cccc(CN2CCC3(CCCN(Cc4cnn(C)c4)C3)C2=O)n1 (centres undefined) | 0.618%
30 | Fc1ccccc1Cc1noc(CN2CCC(C3CCCCC3)C2)n1 (centres undefined) | 49.9%
31 | COc1cc(NC(=O)c2ccc(C)c(F)c2)c(C(=O)N(C)C)cc1OC | 14%
32 | Cc1cccc(C2(CNC(=O)CCNS(C)(=O)=O)CCCC2)c1 | 67.5%
33 | Cc1ccc(C(=O)NC2CCN(C)CC2)cc1N(C)S(C)(=O)=O | 34.2%
34 | CN1CCN(C)c2cc(NC(=O)c3cc[nH]n3)ccc2C1 | 43.1%
35 | CC(C)n1ccnc1CN1CCOC(C)(C(=O)N2CCOCC2)C1 (centres undefined) | 38.2%
36 | Cn1nc(COCC2CC2)c2c1CN(CC1CC1)CC2 | 21.6%
37 | COc1ccc(F)cc1C(=O)N(C)Cc1cc(C)on1 | 35.7%
38 | Cc1nc(N)cc(N2CCCC(COc3cccc(F)c3)C2)n1 (centres undefined) | 73.8%
39 | COc1cccc(C(=O)NC(C)CCN2CCOCC2)c1F (centres undefined) | 34.1%
40 | CC(C)CN1CCn2nc(CNc3ncnc4[nH]cnc34)cc2C1 | 33%
41 | O=C(NCCCN1CCc2ccccc2C1)c1ccccc1Cl | -7.31%
42 | Cc1csc(C2CCCCN2C(=O)c2cc(Cl)c[nH]2)n1 (centres undefined) | -19.4%
43 | CC(=O)N1CCN([C@@H]2CC[C@@H](NC(=O)c3cc(C)cs3)[C@H]2O)CC1 | 33.7%
44 | COc1ccc(OC)c(CNCc2ccnc(N3CCCCC3)c2)c1 | 10.6%
45 | CCN(Cc1c(C)nn(CC)c1C)S(=O)(=O)c1cnn(C)c1C | 38.3%
46 | Cn1nc(C2CCCN2)c2c(C(=O)NCC(F)(F)F)cc(C3CC3)nc21 (centres undefined) | 28.4%
47 | CCCN1CCCC1c1ccc(C(=O)N2CCOCC2)s1 (centres undefined) | 42.1%
48 | CCn1cnnc1CNC(=O)c1cc(Cl)ccc1O | -35.1%
49 | CC(C)Nc1nc2c(cc1C(=O)NCC1CC1)CCN(S(C)(=O)=O)CC2 | -39.1%
50 | COc1ccccc1Oc1ncccc1CNC(=O)C(C)N1CCCC1 (centres undefined) | 21.7%
51 | Cc1nc(C)c2c(n1)CCN(Cc1ccco1)CC2 | -53.2%
52 | Cc1cc(C(=O)NC2CCc3c(ccc(=O)n3CC(C)C)C2)no1 (centres undefined) | 2.7%
53 | Cc1ccc(CN2Cc3nnn(C)c3C(COCc3ccccc3)C2)s1 (centres undefined) | 78.7%
54 | CC1(C)[C@H](Cc2cc(CO)on2)C[C@@H]1NCc1ccc(CO)o1 | 58.5%
